In PubChem BioAssay (NCI) one finds growth data, which are given here for 18 compounds.

This is part of a sample that, as a whole, favours compounds with a hit. Of some 83,000 tested, about 20% had one in any assay.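 The test compound was applied at a single concentration to cells in 96-well plates for 48 hours, and percent growth was recorded.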 Unmarked numbers belong to inactive results. Calls of active or inactive are those of the source. The calls were made as follows: active = growth percent below 10; inactive = the rest.

Test in all cases: NCI-60 one-dose screen, 48 h (100 = growth as untreated, 0 = no growth, -100 = all killed)
Settings in all cases: 10 µM unless noted

The subject of assay [1] is T-47D breast.
The subject of assay [2] is BT-549 breast.
Assay [3] concerns MDA-MB-435 melanoma.
Assay [4] deals with MCF7 breast.
The subject of assay [5] is HCT-116 colon.
The subject of assay [6] is HCC-2998 colon.
Assay [7] relates to KM12 colon.
Assay [8] concerns SW-620 colon.

`CCCCCC(=C/c1ccccc1)/C=N/N=C(N)N`: the growth is -34.3% (active) in assay [1]; 46.6% in assay [2]; -80% (active) in assay [3]; -69.6% (active) in assay [4]; -56.6% (active) in assay [5]; -79% (active) in assay [6].
Regarding `COc1ccc(/C(=C(\c2ccccc2)[N+](=O)[O-])c2ccc(OCCN3CCCC3)cc2)cc1`, the growth in assay [1] was 51.5%; in assay [2] it was 74.2%; in assay [3], 48.2%; in assay [4], 37.4%; in assay [5], 44.5%; in assay [6], 80.8%. Moreover, the growth in assay [7] was 54.1%.
With `CN1C(=O)C(=Cc2coc3ccc(Br)cc3c2=O)C(=O)N(C)C1=O`, the growth in assay [1] was 101%; in assay [2], 106%; in assay [3], 109%; in assay [4], 88.3%; in assay [5], 95.2%; in assay [6] it was 98.5%. Also, in assay [7], the growth was 114%.
Turning to `C=C(C)C(C(=O)OCC)(C(=O)OCC)C(C)C`, the growth in assay [1] is 124%; in assay [2], 115%; in assay [8], 107%; in assay [4], 97.4%; in assay [5], 109%; in assay [6], 119%. The growth in assay [7] is 106%.
For the compound `CC(C)(C)C(=O)CCCCCCCC/C=C/CCCC(O)c1ccco1` (stereo not given), the growth in assay [1] was 104%; in assay [2], 105%; in assay [8], 113%; in assay [4], 105%; in assay [5] it was 109%; in assay [6], 88.6%. Also, the growth in assay [7] was 113%.
In the case of `CCOP1(=O)CC(C)=C(Cl)C(P(=O)(O)O)C1` (stereo not given), the growth in assay [1] is 98.6%; in assay [2], 97.4%; in assay [3], 107%; in assay [8], 110%; in assay [4] it was 109%; in assay [6], 94.4%. In addition, the growth in assay [7] is 105%.
As for `CCOc1ccc(N(C)c2ccc(/C=C/C3=[N+](C)c4ccccc4C3(C)C)cc2)cc1`, the growth was 23.2% in assay [1]; 3.12% (active) in assay [2]; -40.4% (active) in assay [8]; 10.1% in assay [4]; -45.6% (active) in assay [5]; 11.4% in assay [6]. Also, in assay [7], the growth was -93% (active).
For `CC(=O)Nc1ccc(S(=O)(=O)Cl)cc1`, the growth is 101% in assay [1]; 114% in assay [2]; 115% in assay [8]; 96% in assay [4]; 111% in assay [5]; 108% in assay [6]. In addition, the growth in assay [7] was 107%.
With `CCCCN(CCC)CCCCCCCCCCN1CCCc2ccccc21`, the growth in assay [1] was 102%; in assay [2], 89.6%; in assay [8], 43.9%; in assay [4], 76.2%; in assay [5] it was 58.3%; in assay [6], 98.3%. Further, the growth in assay [7] was 45.2%.
Turning to `O=C1c2cc([N+](=O)[O-])ccc2-c2cc(Cl)c(NC(=O)C(F)(F)F)cc21`, the growth is 85.2% in assay [1]; 108% in assay [2]; 114% in assay [3]; 35.8% in assay [4]; 104% in assay [5]; 104% in assay [6]. The growth in assay [7] was 114%.
As to `CCOC(=O)C1CCCN1C(=O)C1(NC(C)=O)CCCC1` (stereo not given), the growth was 100% in assay [1]; 95.5% in assay [2]; 99.6% in assay [8]; 99.3% in assay [4]; 96.4% in assay [5]; 108% in assay [6]. Besides, in assay [7], the growth was 91.2%.
As for `c1ccc(Nc2ccccn2)cc1`, the growth in assay [1] is 101%; in assay [2], 98.8%; in assay [3], 112%; in assay [8], 110%; in assay [5], 103%; in assay [6] it was 114%. Besides, the growth in assay [7] was 104%.
`N#Cc1ccc(NC2c3ccccc3CC2O)cc1` (stereo not given): the growth in assay [1] was 103%; in assay [2] it was 99.2%; in assay [3], 117%; in assay [4], 95.8%; in assay [5], 101%; in assay [6], 105%. For the same compound, in assay [7], the growth was 112%.
For `CC(=O)Nc1ccc(CC#N)cc1Br`, the growth was 94.4% in assay [1]; 109% in assay [2]; 99.3% in assay [8]; 96.7% in assay [4]; 96.8% in assay [5]; 96.7% in assay [6]. Also, the growth in assay [7] is 107%.
With `CCC(C)(C)c1ccc(OCCCCCCN2CCN(c3ccc(C)c(Cl)c3)CC2)cc1`, the growth in assay [1] is 66.1%; in assay [2], 79.5%; in assay [3], 97.3%; in assay [4], 88.4%; in assay [5], 62.3%; in assay [6], 83.5%. Also, the growth in assay [7] was 79.3%.
With `CCCCCCCCCCN1CC2CCCCC2C1` (stereo not given), the growth in assay [1] was 56.7%; in assay [2], 69%; in assay [8], 74.2%; in assay [4], 65%; in assay [5], 53.6%; in assay [6], 82.9%. Moreover, the growth in assay [7] was 65.3%.
On to `COc1ccc(Oc2[nH]n(C3=Nc4ccccc4Sc4ccccc43)c(=O)c2C#N)cc1`, for which the growth was 92.8% in assay [1]; 98.2% in assay [2]; 101% in assay [3]; 101% in assay [4]; 93.5% in assay [5]; 103% in assay [6]. Moreover, the growth in assay [7] is 104%.
For `C[C@]12C=CC(=O)C=C1[C@@H](F)C[C@@H]1[C@@H]2[C@@H](O)C[C@@]2(C)[C@H]1CC[C@]2(O)C(=O)CO`, the growth in assay [1] is 99.4%; in assay [2], 78.5%; in assay [3] it was 103%; in assay [4] it was 87.4%; in assay [5], 105%; in assay [6] it was 105%. In addition, in assay [7], the growth is 100%.
